The list is not random: actives were taken first. Their share in the collection is about 7%.
ATXN2 expr inh – Primary qHTS for Inhibitors of ATXN expression. HEK-293 ATXN2-luciferase reporter, luminescence, 24 h. 360,000 tested, 0.72% active. Potency, µM (highest dose often 57 µM), for the others: top-dose activity change, negative = inhibition, actives largely listed as inhibitors; further: potency means the concentration at half of the fitted maximal effect; on the % scale 0 is the no-effect control and ±100 the full control effect; nearly all actives have a fitted effect of over 55% in size
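ATXN2-luciferase reporter cells (luciferase flanked by upstream and downstream ATXN2 gene portions) were treated 24 h at 37 °C with compounds at up to 57 uM. SteadyGlo luminescence gave expression; GF-AFC fluorescence gave viability.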
IL-1B inflam inh – qHTS for Inhibitors of Inflammasome Signaling: IL-1-beta AlphaLISA Primary Screen. THP-1 LPS/ATP IL-1B secretion, AlphaLISA, 16 h; active compounds read low. activity change, % at 57.5 µM. 360,000 tested, 4.7% active. AID 743279, 2014; in the data active means activity change below about -50%; inconclusive means mostly about -30% to -49%; further: on the % scale 0 is the no-effect control and ±100 the full control effect
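Secreted IL-1B measured by AlphaLISA bead assay after 16 h compound exposure of THP-1 cells; compounds (final up to 57.5 uM) added 1 h before LPS (250 ng/mL) and ATP (1.25 mM) stimulation; lower signal means less secretion.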
D3 antag – qHTS of D3 Dopamine Receptor Antagonist: qHTS. D(3) dopamine receptor (Homo sapiens), P35462. D3R cells, DiscoveRx beta-arrestin luminescence, antagonist mode; active compounds read low. max response, negative = inhibition, %. 360,000 tested, 2.5% active. AID 652054, 2013; in the data active means max response below about -50%; inconclusive means no clear call, values can overlap the other calls; further: on the % scale 0 is the no-effect control and ±100 the full control effect
Target sequence (P35462 whole entry, looked up): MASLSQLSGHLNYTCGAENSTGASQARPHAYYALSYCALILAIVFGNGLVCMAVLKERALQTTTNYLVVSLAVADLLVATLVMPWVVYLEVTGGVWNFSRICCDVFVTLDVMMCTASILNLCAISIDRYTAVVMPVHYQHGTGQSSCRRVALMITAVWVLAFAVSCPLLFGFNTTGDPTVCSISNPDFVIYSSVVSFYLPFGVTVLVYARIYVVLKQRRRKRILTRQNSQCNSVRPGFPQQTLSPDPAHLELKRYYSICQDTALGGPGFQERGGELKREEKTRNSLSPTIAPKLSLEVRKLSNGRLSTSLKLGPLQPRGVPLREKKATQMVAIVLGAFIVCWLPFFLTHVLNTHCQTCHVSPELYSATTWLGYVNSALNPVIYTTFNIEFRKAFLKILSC
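Cells plated overnight at 1500 cells/well, then exposed to library compounds with dopamine controls for 90 minutes at 37 degrees C. DiscoveRx reagent added for 30–60 minutes at room temperature; luminescence read, quantitative HTS format.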
ATXN viability – Viability Counterscreen for Primary qHTS for Inhibitors of ATXN expression; S2 cells (HEK-293 line with an ATXN2-luciferase reporter) viability, CellTiter-Fluor protease fluorescence, 24 h; Potency, µM (doses to about 56.7 µM), most hits filed as cytotoxic; 400,000 tested, 0.49% active; further: potency means the concentration at half of the fitted maximal effect; nearly all actives have a fitted effect of over 40% in size
D3 ag – qHTS of D3 Dopamine Receptor Agonist: qHTS | D3R DiscoveRx beta-arrestin cells, luminescence, 90 min | max activation, % | AID 652048, 2013 | D(3) dopamine receptor (Homo sapiens), P35462 | 410,000 tested, 0.58% active; in the data active means max activation above about 30%; further: 0% is about no effect
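Agonist mode: compounds and dopamine controls were applied to plated cells for 90 min at 37 degrees C after an overnight attachment at 1500 cells/well. Luminescent read-out followed 30 - 60 minutes at room temperature with DiscoveRx detection reagent.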
Integrin act MD – qHTS for Activators of Integrin-Mediated Alleviation for Muscular Dystrophy; alpha7betagal myoblasts, beta-gal FDG fluorescence, 48 h; Potency, µM (titrated, usually from 38.3 µM), for inactives: at the highest dose activation, usual class: activators; 350,000 tested, 0.064% active; AID 624291, 2012;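 further: potency means the concentration at half of the fitted maximal effect; 100% = response of the positive control SU9516; nearly all actives have a fitted effect of over 60% in size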
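Alpha7betagal+/- myoblasts (passage 13) were plated 16-24 hr, then exposed to compounds (1:260 dilution of DMSO stock) for 48 hours at 37C. After MPER lysis, β-galactosidase reporter activity was read as FDG fluorescence (ex 480/em 540) after 30 minutes.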
Active calls of the source: *; i = inactive; ? = inconclusive; . = no result given; [ ] = dose if it differs, or a comment. Unless noted, the call rests on the fitted dose curve; in most records, active means well fitted curve in the direction sought with a large enough effect; inconclusive means small, poorly fitted or top-dose-only effect, or another doubt; inactive means no such curve, though single readings can be large; an effect the other way counts as inactive or inconclusive.

SMILES	ATXN2 expr inh	IL-1B inflam inh	D3 antag	ATXN viability	D3 ag	Integrin act MD
CCc1c(C)nc2cc(-c3ccc(OC)c(OC)c3)nn2c1NCC1CC1	3%	-94*	86	?	38*	-16%
CN(C)c1ccc(CNC(=O)C2(C)Cc3c(-c4cccc(C(F)(F)F)c4)ccnc3O2)cc1 (stereo not given)	-19%	24	-84*	i	-12	.
CC(C)CN1C(=O)c2ccccc2C1c1nnnn1-c1ccc2c(c1)OCCO2 (stereo not given)	14%	23	0	?	0	.
Cc1cccc(CN2CCN(c3ncccn3)CC2)c1	-1%	-16	-25	i	8	?
O=C(Nc1cccc(NC(=O)c2ccc(-c3ccc(Br)cc3)o2)c1)c1ccccc1	-10%	44	0	i	-19	24%
OCC1(Cc2ccccc2C(F)(F)F)CCN(Cc2ccc3c(c2)CCO3)CC1	0%[11.3 µM]	0	-1	i	-10	28%
CCOC(=O)c1c(-c2ccccc2)oc2ccc(OCc3ccccc3Br)cc12	-3%	.	.	i	-3	.
COc1cc2cc(C(=O)N/N=C/c3ccccc3Cl)[nH]c2cc1OC	?	-58*	15	i	4	?
CCOc1ccc(CN2CCCC(CO)(Cc3ccc(F)cc3)C2)cc1 (stereo not given)	-20%	?	-20	i	-19	-48%
CCOC(=O)C1=C(CSc2nc3ccccc3s2)NC(=O)NC1c1ccc(OC)cc1 (stereo not given)	?	-86*	7	?	23	-67%
CC1(C)Oc2ccc3ccc(=O)oc3c2[C@@H](O)[C@@H]1O	11%	-3	0	i	87*	15%
COc1cccc2c(=O)c3c(cnn3C)n(C)c12	-5%	-54*	27	.	-7	-8%
CCOC(=O)c1ccc(N2CN(CCc3ccccc3)CNC2=S)cc1	0%	-10	-15	?	3	-28%
OCCN(Cc1ccccc1)C(=S)Nc1ccc(Cl)cc1Cl	11%	-56*	2	i	-6	0%
CCOC(=O)c1c(C)nn(-c2ccc(NC(=O)/C=C/C(=O)O)cc2)c1C	?	0	21	i	0	-16%
CSc1cccc(CN2CCC(CO)(Cc3cccc(C(F)(F)F)c3)CC2)c1	?	-96*	?	?	-18	-54%
OC[C@@H]1CN(Cc2cccs2)C[C@H](n2cnc3c(N4CCOCC4)ncnc32)O1	9%	-3	34	i	7	.
CCOc1ccccc1NC(=O)c1sc2nc3n(c(=O)c2c1C)CCCCC3	.	.	.	.	-5	.
CCN1CCCC1CNC(=O)c1cc2c(-c3ccc(Cl)cc3)nn(C)c2s1 (stereo not given)	25µM*	-85*	?	14µM*	-10	-51%
Cc1cccc(C(=O)Nc2ccc(NC(=O)c3ccccc3)cc2)c1	-18%	-58*	17	i	-4	0%
Fc1ccc(Nc2nc(NCc3ccco3)c3ccccc3n2)cc1	.	-102*	-25	11µM*	-15	-36%
C1=CC2=NC34CCCCC3CC3=C(CCCC3)N4C2=CC1=NC1CCCCC1 (stereo not given)	?	-98*	-19	.	-12	-78%
CCCCn1nnnc1NCc1ccc(OC)c(OC)c1	18%	-7	4	i	-1	15%
COc1ccc(NC(=O)CN(C)C(=O)c2ccc3c(c2)CC(c2ccccc2)OC3=O)cc1 (stereo not given)	.	41	15	?	-6	7%
CCN1CCCC1CNC(=O)c1cc2c(-c3cccc(OC)c3)nn(C)c2s1 (stereo not given)	-3%	-9	-72*	?	1	-50%
SMILES	ATXN2 expr inh	IL-1B inflam inh	D3 antag	ATXN viability	D3 ag	Integrin act MD
C=CCn1c(CC(C)(C)C)nc2ccccc21	16%	0	9	i	10	-7%
COC(=O)Cc1ccc(N(Cc2ccccc2F)S(=O)(=O)c2ccc(Cl)cc2)cc1	-33%	0	-56*	i	-7	-3%
CC1(C)C(/C=C/C=C/C=C/C=C2\N(CCCCS(=O)(=O)O)c3ccc4ccccc4c3C2(C)C)=[N+](CCCCS(=O)(=O)[O-])c2ccc3ccccc3c21	-3%	-77*	?	i	6	.
O=C(c1ccc(-c2ccccc2)c(F)c1)C1CCCN(CCCn2cccn2)C1 (stereo not given)	?	?	-9	i	-15	-49%
COc1ccc([C@H]2CC(=O)C=C(c3cc(Cl)cc(Cl)c3)C2)cc1	-20%	-27	0	i	0	14%
O=C(NCC(=O)N1CCN(c2ccc([N+](=O)[O-])cc2)CC1)c1ccco1	-4%	9	-13	i	-4	13%
O=C(N/N=C/c1cccc2ccccc12)c1ccccc1Cl	25%	-51*	-23	i	1	?
Fc1ccc(/C=N/Nc2nc3ccccc3[nH]2)cc1F	9%	?	35	i	0	-24%
CC(=O)NC(Cc1c[nH]c2ccccc12)C(=O)OCC(=O)N1CCCCCC1 (stereo not given)	-3%	-5	10	i	17	?
COC(=O)c1ccccc1NC(=O)Cn1c(=O)n(CCC(=O)NCc2ccccc2OC)c(=O)c2ccccc21	11%	.	.	i	-12	.
CCOC(=O)C(NC(=O)Nc1ccc(O)cc1)(c1ccccc1)C(F)(F)F (stereo not given)	-7%	-8	4	?	-1	-5%
O=C(O)c1ccc(Nc2ccc([N+](=O)[O-])c3nonc23)cc1	-3%	-10	-77*	?	-18	9%
COc1cccc(Nc2nc3ccc(OC)cc3s2)c1	.	-172*	-1	i	0	-8%
S=C(NCc1ccccn1)Nc1ccccc1	27%	7	18	i	8	11%
